Source: PubChem (National Center for Advancing Translational Sciences (NCATS))
FMDV inh: antivirals against foot and mouth disease virus; 410,000 tested, 1.2% active; Potency, µM (series often up to 57.9 µM), hits mostly inhibitors; FMDV antiviral cell-based qHTS; AID 1159524; calls by dose curve; tested in HEK293T cells; note: read-out not given here; nearly all actives have a fitted effect of over 45% in size
Vaccinia mCherry: vaccinia inhibition (mCherry reporter) | 310,000 tested, 0.63% active | Vaccinia virus mCherry reporter infection, fluorescence | Potency, µM (series often up to 36.5 µM), actives largely listed as inhibitors; calls by dose curve; tested in A549 cells; note: nearly all actives have a fitted effect of over 35% in size
HCMV antiviral: inhibitors of human cytomegalovirus; 410,000 tested, 4.5% active; activity change, negative = inhibition, % at 57.5 µM; AID 1259415; HFF cells, HCMV-luciferase reporter, 72 h; active compounds read low; in the data active = activity change below about -60%; inconclusive = no clear call, values can overlap the other calls; inactive = above about -39%
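Luciferase read-out from HCMV-luciferase-infected HFFs (MOI 1 PFU/cell) 72 h post infection at 37C; compounds added after 16 h cell attachment; activity normalized between buffer-only basal and Salinomycin (10uM) inhibitor controls.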
Vaccinia Venus: vaccinia inhibition (Venus reporter) | Vaccinia virus Venus reporter expression, fluorescence | Potency, µM (top dose mostly 36.5 µM), most hits filed as inhibitors | 330,000 tested, 0.46% active | AID 720580; calls by dose curve; tested in A549 cells; note: nearly all actives have a fitted effect of over 30% in size
HCV inh: inhibitors of hepatitis C virus infection; Potency, µM (top dose mostly 41.8 µM), hits mostly inhibitors; 340,000 tested, 3.4% active; Huh7.5.1 HCVcc-Cre infection, luciferase reporter, 44 h; active = well fitted inhibition curve with a large enough effect; inconclusive = small, poorly fitted or top-dose-only effect, or another doubt; inactive = no such curve, though single readings can be large or run the other way
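Infectious HCV cell culture screen: compound-treated cells (1,000/well, pre-plated 4 h) are infected with HCVcc-Cre at roughly 0.5 moi and grown 44 h. Infection is quantified by luciferase signal after 15 min substrate incubation at room temperature.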
A number is an active result; – = inactive; ? = inconclusive; · = not tested or not shown; [ ] = dose if it differs, or a comment. An excerpt weighted towards active compounds, which were near 7.3% of everything screened.

SMILES | FMDV inh | Vaccinia mCherry | HCMV antiviral | Vaccinia Venus | HCV inh
CCc1ccc(C2CC(c3ccc(C)cc3)Nc3nc(N)nn32)cc1 (stereo unspecified) | – | 100µM | – | 32µM | –
CC1CCN(CC(=O)Nc2ccccc2-c2ccccc2)CC1 | – | – | – | – | 35.5µM
N#C/C(=N\Nc1ccc(Cl)cc1)C(N)=S | – | ? | -92.4 | – | ?
COc1ccccc1-n1c(=O)oc2ccc(Cl)cc2c1=O | – | · | -95.3 | 12.6µM | ?
CCOC(=O)CN1CCC(c2cc(-c3ccc(Cl)cc3)n[nH]2)CC1 | – | · | – | · | –
CCCCOc1ccc(C(=O)NNC(=O)C2C3C=CC(C3)C2C(=O)O)cc1 (stereo unspecified) | – | · | -60 | · | –
O=c1c2ccccc2nc(/C=C\c2ccccc2[N+](=O)[O-])n1-c1ccccc1O | ? | ? | – | ? | –
CC1CN(CCCSc2ccc(Cl)cc2)CC(C)O1 (stereo unspecified) | – | – | – | – | 12.6µM
Cc1ccc(NC(=O)C2CCC(CNS(=O)(=O)c3ccc4c(c3)CCCC(=O)N4)CC2)cc1F (stereo unspecified) | ? | – | – | – | ·
O=C(CCc1ccccc1)NCc1nc2cccnc2n1Cc1ccc(F)cc1 | – | – | ? | – | ·
CCCCOc1ccc(C(=O)NNC(=O)c2cnccn2)cc1OC | – | ? | ? | ? | 13µM
CC(NC(=O)c1cccc(NC(=O)c2nsc3ccccc23)c1)c1ccccc1 (stereo unspecified) | – | – | – | – | ·
COc1cccc(C2CC3C(=O)C=CC2N3Cc2ccccc2)c1 (stereo unspecified) | ? | – | -97 | – | –
CCCCCCCCCCCNC(=O)c1ccoc1C | – | · | – | · | –
CCCCCCN1C[C@H](n2cc(-c3ccc(F)cc3)nn2)[C@@H](O)C[C@@H]1c1ccc(Cl)cc1 | – | ? | -102.4 | 14.1µM | ·
CCC(=O)N1CCc2cc(Br)cc(S(=O)(=O)N3CCN(c4cccc(Cl)c4)CC3)c21 | – | – | – | – | ·
O=c1c2ccccc2nc(/C=C/c2ccccc2O)n1-c1ccccc1O | · | · | -98.3 | · | ·
Cc1ccc(C)c(NC(=O)c2cnn(-c3cccc(F)c3)c2C2CCN(C(=O)OC(C)(C)C)CC2)c1 | – | – | – | – | ·
CCOc1ccc(CCNC(=O)CCc2c(C)nc3c4c(C)cc(C)nc4nn3c2C)cc1 | – | – | – | – | ·
Cc1ccc(C2CC(c3ccc(F)cc3)Nc3nc(N)nn32)cc1 (stereo unspecified) | – | – | – | – | –
CN1CCC(=C2c3ccccc3Sc3ccccc32)CC1 | ? | ? | – | ? | 10µM
COc1ccc(NC(=O)Cn2c(=O)n(-c3ccc(CC(=O)NCc4ccco4)cc3)c(=O)c3ccccc32)cc1 | – | –[7.34 µM] | -62.7 | –[7.34 µM] | ?
O=C(CN1CCCc2ccccc21)N/N=C/c1c(O)ccc2ccccc12 | ? | 11µM | -98 | ? | 10µM
COc1ccccc1N(CC(=O)Nc1ccccc1C)S(C)(=O)=O | · | – | -61 | – | –
Cc1occc1C(=O)NNC(=S)NCc1ccccc1 | – | – | – | – | –
SMILES | FMDV inh | Vaccinia mCherry | HCMV antiviral | Vaccinia Venus | HCV inh
Cc1ccc(N/N=C(\C#N)C(=O)c2ccsc2)cc1 | – | · | – | · | –
COC(=O)c1ccccc1NC(=O)Cn1c(=O)n(-c2ccc(C)cc2)c(=O)c2ccccc21 | – | ? | -62.0 | – | ·
COc1cccc(CNC(=O)CN2CCCN(Cc3ccccc3)S2(=O)=O)c1 | – | – | – | – | ·
O[C@H]1CN(CC2CCCCC2)[C@@H](c2ccc(Cl)cc2)C[C@@H]1n1cc(C2CC2)nn1 | ? | – | -70.9 | ? | ·
Cc1ccc(S(=O)(=O)Nc2cc(C)c(O)cc2C)cc1 | – | – | -76 | – | –
O=C(CN1CCCc2ccccc21)N/N=C/c1ccccc1 | – | – | – | – | –
O=C(c1cccs1)c1cn(Cc2ccccc2Cl)c2ccccc12 | – | · | – | · | ?
O=c1oc2cc(OCc3c(F)cccc3Cl)ccc2cc1-c1ccccn1 | – | –[1.46 µM] | – | – | –
COc1ccc(N(C(=O)c2ccccc2C)S(=O)(=O)c2cccs2)cc1 | – | ? | -77 | ? | ?
CC1CCC[C@H](O)CCCCCc2cc(O)cc(O)c2C(=O)O1 (stereo partly specified) | 35µM | – | ? | – | –[8.37 µM]
CN(C1=C(N2CCCCC2)C(=O)c2ccccc2C1=O)c1ccccc1 | · | – | – | – | 12.6µM
Cc1noc(C)c1-c1cc(NCc2cccs2)ncn1 | – | · | · | · | ·
Cc1csc(SCC(=O)NCC2Cc3cc(-c4cncnc4)ccc3O2)n1 (stereo unspecified) | – | – | · | – | ·
CC(COc1cccc2ccccc12)CN1CCN(C)CC1 (stereo unspecified) | – | · | – | · | 5µM
COc1ccccc1NC(=O)c1c(N=Cc2c(O)ccc3ccccc23)cnn1C | ? | ? | -89 | – | ?
O=c1c2ccccc2nc(/C=C/c2ccccc2)n1-c1ccccc1F | – | – | – | – | ·
Cc1cccc(N(C)C(=O)CCS(=O)(=O)c2cccc3nonc23)c1 | – | – | -66 | – | –
COC(=O)c1cc(CNC(=O)c2cnsn2)cc(NC(=O)c2ccccc2OC)c1 | – | – | · | – | ·
C(=C\c1nc2ccccc2[nH]1)/c1ccccc1 | 15.8µM | · | – | · | 11.2µM
COc1cc(NC(=O)Nc2ccccc2)c(OC)cc1NC(=O)CN1CCCCC1 | – | ? | – | ? | 11.2µM
COc1ccc2[nH]c3c(c2c1)CCN=C3C | – | – | -92 | – | 2.8µM
COc1ccc(CCn2c3c(c(=O)[nH]c2=O)C(NC(=O)c2ccc(C(C)(C)C)cc2)(C(F)(F)F)C(=O)N3)cc1OC (stereo unspecified) | – | – | – | – | ·
O=C(NCCCN1CCC(Cc2ccccc2)CC1)c1ccc2nc(N3CCOCC3)sc2c1 | – | · | – | · | 10µM
CCOC(=O)c1nn(-c2ccccc2)c(C#N)c1NC(=O)c1nn(CC)cc1Br | – | – | – | – | ?
CCOc1ccc(C(c2c(O)cc(C)n(CCOC)c2=O)N2CCN(c3ccccc3)CC2)cc1 (stereo unspecified) | – | –[7.34 µM] | – | –[7.34 µM] | ·
SMILES | FMDV inh | Vaccinia mCherry | HCMV antiviral | Vaccinia Venus | HCV inh
Cc1ccc2cc(CN(CCN(C)C)C(=O)Nc3ccc(Cl)cc3)c(=O)[nH]c2c1 | – | – | – | – | 6.3µM
CC1CCCC(=O)CCC/C=C/c2cc(O)cc(O)c2C(=O)O1 (stereo unspecified) | – | – | · | – | ·
S=C(Nc1cccc(Cl)c1)N(CCCN1CCCC1)Cc1cccn1Cc1ccc(Cl)cc1 | – | ? | -79 | ? | –
Cc1ccc2nc(Cl)c3cc(C(=O)NCCCN4CCC(C)CC4)sc3c2c1 | – | – | – | – | ·
CCOC(=O)C1CCCN(C(=O)c2cc3c(Cl)nc4ccccc4c3s2)C1 (stereo unspecified) | ? | – | -77 | – | ·
Cc1ccc2c(C)c(C(=O)N(Cc3ccc(N(C)C)cc3)Cc3ccco3)oc2c1C | – | – | – | – | ·
Cc1sc2nc(CSc3ccccc3)nc(N3CCN(C)CC3)c2c1C | ? | – | ? | – | ?
Cc1ccc(CN2CCOc3ccc(CN4CCC(O)(c5cccnc5)CC4)cc3C2)cc1C | ? | – | · | ? | ·
